High-throughput results deposited in PubChem by National Center for Advancing Translational Sciences (NCATS).
Most compounds without a hit are left out; they make up all but 12% or so of the library.
PLK1 PBD block: PLK1 (human) polo-box domain binding inhibition. P53350. Plk1 PBD binding of FITC phosphopeptide, fluorescence polarization. Potency, µM, without a hit: max response, negative = inhibition, actives largely listed as inhibitors. hit rate 2.8% among 360,000. AID 720504; note: series mostly up to about 57 µM; % is set by controls: 0 for no effect and ±100 for the full control effect; nearly all actives have a fitted effect of over 65% in size
JMJD2A Tudor: JMJD2A Tudor domain (human) inhibition; O75164; AlphaScreen JMJD2A-Tudor / H3K4me3 peptide binding; Potency, µM (highest dose often 114 µM), for inactives: at the top dose activity change, negative = inhibition, most hits filed as inhibitors; hit rate 4.4% among 390,000; note: % is set by controls: 0 for no effect and ±100 for the full control effect; nearly all actives have a fitted effect of over 50% in size
G9a inh: blocks human histone lysine methyltransferase G9a; Potency, µM (top dose mostly 102 µM), without a hit: at the top dose activity, negative = inhibition, actives largely listed as inhibitors; hit rate 8.8% among 350,000; G9a H3K9 monomethylation, AlphaScreen, 2 h; Q96KQ7; AID 504332; note: % is set by controls: 0 for no effect and ±100 for the full control effect; nearly all actives have a fitted effect of over 75% in size
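Quantitative HTS format: methyltransferase activity on a biotin-tagged H3K9 peptide is measured by AlphaScreen, using a rabbit anti-monomethyl-H3K9 antibody with streptavidin donor and anti-IgG acceptor beads. Final levels are 20 nM enzyme, 500 nM peptide, 20 uM SAM; 2 h RT.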
Sfp PPTase inh: Sfp phosphopantetheinyl transferase inhibition; Biochemical Sfp PPTase activity, qHTS; AID 1490; Q9F4F7; Potency, µM, for inactives: largest response in the series, negative = inhibition, hits mostly inhibitors; hit rate 3.5% among 310,000;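 note: the enzyme is Sfp with the accession as filed and its product quenches rhodamine fluorescence; 0% = enzyme reaction without inhibitor and -100% = no enzyme wells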
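Fluorescence-quenching assay with 15 nM Sfp, 5 uM rhodamine-CoA and 12.5 uM BHQ-2-labelled ybbR peptide in pH 7.6 Hepes/MgCl2 buffer. Enzyme was pre-incubated with compound for 15 min at room temperature. Rate was taken from the 30-min fluorescence change (525/598 nm).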
HP1b binding inh: HP1-beta chromodomain-methylated histone interaction inhibition. P83916. AlphaScreen HP1-beta / biotin-H3K9me3 peptide binding. Potency, µM (highest dose often 114 µM), inactives show top-dose activity change, negative = inhibition, hits mostly inhibitors. hit rate 0.56% among 390,000; note: nearly all actives have a fitted effect of over 70% in size
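HP1-beta protein (50 nM final) preincubated 30 min at room temperature with biotinylated H3(1-18)K9me3 peptide (50 nM) in PBS pH 7.4, 0.01% Tween-20, then compound added for 30 min. AlphaScreen streptavidin donor/nickel chelate acceptor beads (10 ug/mL final), 30 min dark, luminescence read.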
BAZ2B block: blocks human BAZ2B; Q9UIF8; AlphaScreen BAZ2B-H3K14Ac peptide displacement; Potency, µM (titrated, usually from 114 µM), for the others: at the top dose activity change, negative = inhibition, hits mostly inhibitors; hit rate 4.4% among 360,000; note: % is set by controls: 0 for no effect and ±100 for the full control effect; nearly all actives have a fitted effect of over 60% in size
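Protein-peptide AlphaScreen: BAZ2B 50 nM, b-H3K14Ac 50 nM, 1x PBS pH 7.4 + 0.01% Tween-20. Preincubation 30 min RT; cpd 30 min RT (top 110 uM); beads 20 min RT, light-protected.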
* hit, by the source's call; ? = inconclusive; . = no result shown; [ ] = remark or other dose. Calls come from the whole dose curve; as a rule, active = well fitted curve in the direction sought with a large enough effect; inconclusive = small, poorly fitted or top-dose-only effect, or another doubt; inactive = no such curve, though single readings can be large; an effect the other way counts as inactive or inconclusive. Potency is the fitted concentration of half-maximal effect.

SMILES	PLK1 PBD block	JMJD2A Tudor	G9a inh	Sfp PPTase inh	HP1b binding inh	BAZ2B block
Cn1c(=O)[nH]c(=O)c2c1nc(N1CCOCC1)n2CC(=O)c1ccccc1	0%	7%	-12%	3%	29%	-39%
Nc1cc(N)nc(SCC(=O)Nc2ccccc2)n1	-2%	3%	7%[59 µM]	4%	47%	10%
COC(=O)c1ccc(C)c(NC(=O)c2ccc(Cl)c([N+](=O)[O-])c2)c1	30µM*	-24%[57.1 µM]	-4%[59 µM]	-3%	?	-11%
COc1cc(CN(C(=O)c2ccccc2[N+](=O)[O-])c2ccccn2)cc(OC)c1OC	.	0%	6%[59 µM]	.	58%	-10%
COC(=O)c1c(NC(=O)C2COc3ccccc3O2)sc2c1CCN(Cc1ccccc1)C2 (stereo not given)	6%	?	79µM*	1%	11%	-10%
CCS(=O)(=O)c1cc([N+](=O)[O-])c(Sc2ccccc2NC(C)=O)s1	?	20µM*	1.1µM*	0.45µM*	-26%	-18%
CCCCN(C/C=C/c1ccccc1OC)Cc1ccccc1	-1%	1.3µM*	18µM*	-3%	?	?
CN(C(=O)CSc1nnc(COc2ccccc2F)n1N)C1CCS(=O)(=O)C1 (stereo not given)	-6%	-13%	20µM*	.	-9%	0%
Cc1ccc(NC(=O)CCNC(=O)c2ccc([N+](=O)[O-])cc2)cc1C	-9%	-15%	?	5%	14%	-14%
CCC1CC(=O)CCN1S(=O)(=O)c1ccc(C)cc1 (stereo not given)	-1%	-5%	.	.	24%	.
NS(=O)(=O)c1ccc(CNC(=O)Cc2cccs2)cc1	-16%	?	71µM*	1%	18%	56µM*
Cc1cccc(-c2nsc(SCC(=O)NCc3ccc4c(c3)OCO4)n2)c1	-8%	-3%[57.1 µM]	-8%	-25%	39%	5%
c1ccc2c(c1)c1c(c3ccccc32)CN2CCCC2C1 (stereo not given)	-22%	-29%	.	.	-11%	.
CCC/C=C(\CCC)C(NS(=O)(=O)c1ccc(C(F)(F)F)cc1)c1ccc(C(=O)OC)cc1 (stereo not given)	.	.	.	46%	.	.
CCOC(=O)C1CCN(C(=O)Cc2cccs2)CC1	30µM*	-5%[11.4 µM]	-3%[59 µM]	12%	-17%	-4%
CCOC(=O)c1c(S(=O)(=O)N2CCCC(C(=O)N3CCN(c4ccc(F)cc4)CC3)C2)c(C)n(C)c1C (stereo not given)	.	-27%	0%[59 µM]	.	0%	-18%
O=C(Cn1nc(C(=O)O)c2ccccc2c1=O)c1cc(F)ccc1F	17µM*	-22%[11.4 µM]	26%[59 µM]	15%	-6%	25%
CC1CCC(C(=O)O)NC1c1ccc(-c2ccco2)cc1 (stereo not given)	.	.	.	10%	.	.
COC(=O)CN1C(=S)N(C)C(=O)/C1=C/c1cccs1	0%	-12%	-1%	27%	34%	-19%
CC1=NN(c2ccccc2C(=O)O)C(=O)C1N=Nc1ccccc1 (stereo not given)	?	?	45µM*	3%	?	?
COC(=O)C1(Cc2ccc(O)cc2)OC(=O)C(O)=C1c1ccc(O)cc1 (stereo not given)	-18%	56µM*	?	-26%	-26%	79µM*
COc1ccc(C2=NS(=O)(=O)N(C)C(C(=O)N3CCCCC3C)=C2)cc1 (stereo not given)	-15%	-13%	.	-7%	21%	8%
CCOC(=O)[C@]12CCC=C1N(Cc1ccc(Cl)cc1Cl)C(=O)[C@H](CC(=O)NCC1CCCCC1)C2	-7%	.	.	.	.	.
O=C(CN1C(=O)COc2ccc(S(=O)(=O)N3CCCC3)cc21)N1CCN(c2ccc(Cl)cc2)CC1	.	-22%	26%[59 µM]	.	52%	15%
O=[N+]([O-])c1ccc(Sc2ccc(Cl)c(Cl)c2)nc1	-5%	?	?	-3%	-23%	22µM*
CN(C)Cc1cccc([N+](=O)[O-])c1O	-7%	-21%[11.4 µM]	50µM*	8%	22%	-17%
